An excerpt weighted towards active compounds, which were near 8.9% of everything screened.
SW480 rerep = A quantitative high throughput screen for small molecules that induce DNA re-replication in SW480 colon adenocarcinoma cells; SW480 DNA re-replication, Hoechst DNA content imaging, 48 h; 340,000 compounds, 1.8% hits; AID 624297, 2012; Potency, µM (doses to about 46.1 µM), for the others: at the highest dose re-replication activation, hits mostly activators; also: potency is read from the fitted curve at half-maximal effect; % of control where 0% means no effect; nearly all actives have a fitted effect of over 55% in size
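Cells (250 per well) received 23 nL compound or DMSO by pin tool and were kept 48 hr at 37 C, 5% CO2. Nuclei were then stained with Hoechst for 40 min and scanned for DNA content.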
KB-V1 cytotox = qHTS assay for MDR1-selective chemotherapeutics: Primary screen using the drug-selected MDR subline cells KB-V1; Potency, µM (top dose mostly 46.1 µM), hits mostly cytotoxic; 400,000 compounds, 3.4% hits; KB-V1 MDR cells viability, CellTiter-Glo, 72 h; also: potency is read from the fitted curve at half-maximal effect; % is scaled to controls: 0 for no effect and ±100 for the full control effect; nearly all actives have a fitted effect of over 60% in size
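KB-V1 cells (P-gp-expressing MDR subline of KB-3-1) in phenol-red-free DMEM with 10% FBS were exposed to library compounds over a concentration series for 72 h at 37 degrees C. Viability read by CellTiter-Glo luminescence; concentration-effect curves fitted after normalization.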
D3 antag = qHTS of D3 Dopamine Receptor Antagonist: qHTS; AID 652054, 2013; D(3) dopamine receptor (Homo sapiens), P35462; D3R cells, DiscoveRx beta-arrestin luminescence, antagonist mode; stronger effect = lower value; 360,000 compounds, 2.5% hits; max response, negative = inhibition, %; in the data active = max response below about -50%; inconclusive = no clear call, values can overlap the other calls; also: % is scaled to controls: 0 for no effect and ±100 for the full control effect
Target sequence (P35462 whole entry, looked up): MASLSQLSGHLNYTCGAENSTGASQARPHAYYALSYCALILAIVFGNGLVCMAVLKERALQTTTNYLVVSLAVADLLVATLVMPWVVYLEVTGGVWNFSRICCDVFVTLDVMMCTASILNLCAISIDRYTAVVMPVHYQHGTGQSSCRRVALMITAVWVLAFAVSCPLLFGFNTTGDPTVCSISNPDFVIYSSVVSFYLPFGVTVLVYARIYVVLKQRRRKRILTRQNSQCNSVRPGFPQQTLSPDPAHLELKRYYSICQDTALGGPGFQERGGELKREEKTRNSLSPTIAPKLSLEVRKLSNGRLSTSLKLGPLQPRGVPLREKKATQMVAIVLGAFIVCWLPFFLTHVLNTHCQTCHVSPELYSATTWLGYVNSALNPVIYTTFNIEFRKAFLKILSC
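Cells expressing the human receptor were seeded at 1500 cells/well, incubated overnight at 37 degrees C in 5% CO2, then exposed to library compounds with dopamine controls for 90 minutes at 37 degrees C before luminescent detection.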
MCF10A rereplic = A quantitative high throughput screen for small molecules that induce DNA re-replication in MCF 10a normal breast cells. AID 624296, 2012. Potency, µM (top dose mostly 46.1 µM), inactives show at the top dose activity, positive = re-replication, actives largely listed as activators. 350,000 compounds, 2.9% hits. MCF 10A DNA re-replication, Hoechst nuclear intensity, 48 h; also: potency is read from the fitted curve at half-maximal effect; % of control where 0% means no effect; nearly all actives have a fitted effect of over 50% in size
KB-3-1 cytotox = qHTS assay for MDR1-selective chemotherapeutics: Primary screen using the parental adenocarcinoma cell KB-3-1; KB-3-1 viability, CellTiter-Glo ATP luminescence, 72 h; Potency, µM (doses to about 46.1 µM), usual class: cytotoxic; 400,000 compounds, 1.4% hits; also: potency is read from the fitted curve at half-maximal effect; % is scaled to controls: 0 for no effect and ±100 for the full control effect; nearly all actives have a fitted effect of over 60% in size
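Screening of KB-3-1 cells (DMEM, 10% FBS, phenol-red free) ran from lowest to highest compound concentration; after 72 h at 37 °C viability was read luminescently and curves fitted.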
D3 ag = qHTS of D3 Dopamine Receptor Agonist: qHTS | max activation, % | D3R DiscoveRx beta-arrestin cells, luminescence, 90 min | D(3) dopamine receptor (Homo sapiens), P35462 | AID 652048, 2013 | 410,000 compounds, 0.58% hits; in the data active = max activation above about 30%; also: 0% is about no effect
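Cells at 1500/well, incubated overnight, then treated with pinned compounds (dopamine as control) for 90 min at 37 degrees C. DiscoveRx reagent added for 30 - 60 minutes at room temperature; luminescence read.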
Active calls of the source: *; i = inactive; ? = inconclusive; · = no result shown; [ ] = another dose, or the depositor's remark. Unless noted, calls follow the shape of the dose curve; as a rule, active = well fitted curve in the direction sought with a large enough effect; inconclusive = small, poorly fitted or top-dose-only effect, or another doubt; inactive = no such curve, though single readings can be large; an effect the other way counts as inactive or inconclusive.

SMILES	SW480 rerep	KB-V1 cytotox	D3 antag	MCF10A rereplic	KB-3-1 cytotox	D3 ag
COc1ccccc1OCC(=O)/C=C1/N(C)c2ccccc2C1(C)C	-2%	?	17	17%	i	6
O=c1cc(CSc2nc(NCc3ccccc3)c3ccccc3n2)nc2ccc(Cl)cn12	-1%	2.3µM*	16	1%	i	15
O=C(CN(C(=O)Cn1nnc(-c2ccccc2F)n1)c1cccc2c1CCCC2)NCc1ccccc1	15%	10µM*	-13	4%	i	13
C[C@H]1[C@H](c2ccccc2)C[C@@H](C(=O)O)C1(C)C	-3%	?	-17	-10%	i	32*
Cc1cccc(-c2cc3nc4c(c(NCc5ccco5)n3n2)CCCC4)c1	?	?	-12	16µM*	i	5
Cc1nc2ccccn2c1C(=O)N/N=C/c1ccc2c(c1)OCO2	?	18µM*	7	?	?	1
CCOC(=O)c1nnc(-c2ccc(C)cc2)nc1Sc1ccccc1Cl	-4%	i	-85*	7.3µM*	?	6
COc1ccc(C(=O)/C=C/c2ccccc2F)c(OC(=O)c2ccc([N+](=O)[O-])cc2)c1	?	?	-7	15µM*	?	0
COc1ccc(CCNC(=O)CN(c2ccc(C)cc2)S(=O)(=O)c2c(C)noc2C)cc1OC	-2%	i	2	-5%	i	0
COCCNC(=O)C1CCCN(S(=O)(=O)c2c(C)noc2/C=C/c2cccs2)C1 (configuration not stated)	-20%	i	-9	0%	i	-4
CC1(c2nnnn2Cc2ccccc2)CCC(=O)N1Cc1cccc(C(F)(F)F)c1 (configuration not stated)	·	?	-5	·	i	-1
OCCC1CN(Cc2cc3c(cc2Cl)OCO3)CCN1Cc1ccccc1 (configuration not stated)	2%	i	-53*	-9%	i	-24
O=C1c2ccccc2NC(c2ccc3c(c2)OCO3)N1O (configuration not stated)	?	?	-57*	-4%	i	-19
CCCc1c(-c2ccc(F)cc2)ncn1CCc1ccccc1OC	·	?	9	·	?	8
CCOc1ccc(-n2nc3ccc(NC(=O)c4ccc(-c5cccc(Cl)c5)o4)cc3n2)cc1	·	·	·	·	·	-5
O=C(Nc1ccccn1)C1CCN(S(=O)(=O)c2cccs2)CC1	-8%	?	-4	-5%	i	-8
CCOc1ccccc1-c1nc(-c2ccc(NC(=O)c3ccc(Br)o3)cc2)no1	-2%	i	21	?	i	57*
Cc1ccsc1/C=N/Nc1ncnc2nc[nH]c12	-10%	i	6	0%	i	3
COc1ccccc1/C=C/C=N/NC(=O)CCn1cnc2ccccc21	21µM*	i	-16	?	i	0
CC(=O)c1sc(Nc2cccc3ccccc23)nc1C	-20%	i	-1	?	i	-2
N#Cc1ccc(COC(=O)C2CCC(=O)N2)cc1 (configuration not stated)	1%[9.22 µM]	i	-52*	?	i	-10
CCc1cccc(C)c1NC(=O)Cn1cc2c(n1)CCCCC2	·	i	·	·	i	-5
N#C/C(=C/c1ccc(-c2ccc(Br)cc2)o1)C(=O)NC1CCCCC1	?	i	5	18µM*	i	10
O=C(NNC(=S)Nc1cccc2ccccc12)c1cccc(Br)c1	23%	i	?	?	i	0
Nc1nonc1-c1nc2ccccc2n1CC(=O)Nc1ccccc1C(=O)O	·	i	·	·	?	-4
SMILES	SW480 rerep	KB-V1 cytotox	D3 antag	MCF10A rereplic	KB-3-1 cytotox	D3 ag
COc1ccc(S(=O)(=O)N(CCc2ccccc2)CC(=O)Nc2cc(C)ccc2C)cc1	·	?	·	·	i	-20
CCC(=O)Nc1ccc(C(=O)Cn2ncc(Cl)c(Cl)c2=O)cc1	?	?	?	3.7µM*	?	-9
Clc1ccccc1-c1nnc2sc(C3COc4ccccc4O3)nn12 (configuration not stated)	0%	16µM*	?	-3%	i	-10
O=C(Cn1c2c(sc1=O)C1c3ccccc3OCC1CS2)Nc1ccc(Cl)c(Cl)c1 (configuration not stated)	4%	i	?	28%	16µM*	-2
CCOC(=O)c1c(C)oc2ccc(N(C(=O)Oc3ccccc3)S(=O)(=O)c3ccc(CC)cc3)cc12	·	·	·	·	·	-1
CCCCC(=O)N(Cc1ccc(-c2ccccc2-c2nn[nH]n2)cc1)[C@@H](C(=O)O)C(C)C	·	·	·	·	·	-9
CC(=O)c1c(C)[nH]c(C(=O)NNC(=O)COc2ccc(Cl)cc2C)c1C	-20%	i	13	7.1µM*	i	20
CCN(CC)c1ccc(-c2nn3c(-c4n[nH]c5c4CCC5)nnc3s2)cc1	1.8µM*	?	-12	1.5µM*	?	-2
CCOC(=O)c1c(NC(C)=O)sc2c(OCC(O)CNC(C)(C)C)c(Br)ccc12 (configuration not stated)	?	?	-5	?	i	1
O=C(c1ccco1)N1CCN(C(=O)c2ccco2)CC1	·	i	-28	·	i	-5
Cc1c(C(=O)N2CCN(Cc3nccn3C)CC2)oc2c(F)cccc12	·	i	-15	·	i	4
CCOC(=O)c1ccc(CC(=O)c2ccc(O)cc2O)o1	2%	i	29	0%	i	32*
COc1ccc(CN2CCN(S(=O)(=O)c3ccc(NC(C)=O)cc3)CC2)cc1OC	-1%	21µM*	-17	?	i	-4
Cc1ccc(NC(=O)CCc2nc3cccnc3n2-c2ccccc2)cc1	·	i	·	·	i	-10
COc1ccc(N2C(=O)CS(=O)(=O)C23C(=O)N(Cc2ccc(F)cc2)c2ccc(C)cc23)cc1 (configuration not stated)	·	?	·	·	i	-13
Nc1nc(Cl)nc2c1ncn2[C@@H]1O[C@H](CO)[C@@H](O)[C@@H]1F	·	·	·	·	·	1
